High-throughput results deposited in PubChem by National Center for Advancing Translational Sciences (NCATS).
FLuc modulator – qHTS profiling assay for firefly luciferase inhibitor/activator using purifed enzyme and Km concentrations of substrates (counterscreen for miR-21 project). Luciferin 4-monooxygenase (Photinus pyralis), P08659. purified FLuc, Km substrates, luminescence inhibition. Potency, µM (highest dose often 57.5 µM), without a hit: at the top dose activity change, negative = inhibition, actives largely listed as inhibitors. actives 6.9% (n = 360,000);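 further: plate controls were vehicle for no effect and reference inhibitor for full effect; nearly all actives have a fitted effect of over 55% in size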
Target sequence (P08659 whole entry, looked up): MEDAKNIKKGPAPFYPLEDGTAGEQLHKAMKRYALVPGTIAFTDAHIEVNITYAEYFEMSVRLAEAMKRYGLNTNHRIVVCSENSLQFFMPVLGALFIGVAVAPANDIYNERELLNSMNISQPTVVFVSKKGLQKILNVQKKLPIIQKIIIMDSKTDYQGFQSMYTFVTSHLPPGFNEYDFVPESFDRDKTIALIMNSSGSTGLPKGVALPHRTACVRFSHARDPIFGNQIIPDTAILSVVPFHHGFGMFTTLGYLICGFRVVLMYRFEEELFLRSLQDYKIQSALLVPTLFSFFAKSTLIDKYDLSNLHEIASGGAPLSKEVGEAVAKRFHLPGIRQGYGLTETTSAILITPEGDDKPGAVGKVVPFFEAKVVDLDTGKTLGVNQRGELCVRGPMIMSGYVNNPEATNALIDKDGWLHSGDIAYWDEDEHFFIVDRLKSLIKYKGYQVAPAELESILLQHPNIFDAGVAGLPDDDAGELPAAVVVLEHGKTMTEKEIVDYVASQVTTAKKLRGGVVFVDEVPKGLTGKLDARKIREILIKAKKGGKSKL
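Biochemical qHTS of compounds, final roughly 60 µM downward over six points, against 10 nM purified firefly luciferase using Km concentrations of substrates (10 uM D-luciferin, 10 uM ATP) in Tris acetate pH 7.5 buffer; luminescence output.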
NPC1 promoter act – qHTS Assay for NPC1 Promoter Activators. Potency, µM (top dose mostly 9.22 µM), for the others: at the top dose activation, usual class: activators. Huh7 NPC1 promoter luciferase reporter, 24 h. AID 485313, 2010. actives 2.4% (n = 320,000); further: % of control where 0% means no effect; nearly all actives have a fitted effect of over 60% in size
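Quantitative HTS used a cell-based reporter: Huh7 cells stably bearing the NPC1 promoter upstream of luciferase were treated with compounds for 24 h, and promoter activation was read as luminescence.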
ELG1 genotoxic – qHTS screen for small molecules that induce genotoxicity in human embryonic kidney (HEK293T) cells expressing luciferase-tagged ELG1. HEK293T ELG1-luciferase reporter, luminescence, 16 h. AID 504466, 2011. actives 1.3% (n = 330,000). Potency, µM (highest dose often 46 µM), inactives show at the highest dose activity change, positive = activation, most hits filed as activators; further: % of control where 0% means no effect; nearly all actives have a fitted effect of over 60% in size
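Luminescence read-out: rising ELG1-luciferase signal, reflecting elevated ELG1 protein under genetic stress, flags genotoxic compounds. Cells were treated for 16 hr at 37 °C before ONE-Glo detection.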
Rab9 prom act – qHTS Assay for Rab9 Promoter Activators. Huh7 Rab9 promoter-luciferase reporter, luminescence, 24 h. Potency, µM (titrated, usually from 9.22 µM), for inactives: at the top dose activation, negative = inhibition, hits mostly activators. actives 2.8% (n = 320,000). AID 485297, 2010; further: % of control where 0% means no effect; nearly all actives have a fitted effect of over 60% in size
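Measured in stably transfected Huh7 cells bearing a Rab9 promoter–luciferase construct: 24 h compound treatment at 37 °C, followed by luminescence detection.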
ELG1 repair inh – qHTS screen for small molecules that inhibit ELG1-dependent DNA repair in human embryonic kidney (HEK293T) cells expressing luciferase-tagged ELG1 | HEK293T ELG1-luciferase reporter, luminescence, 16 h; DNA damage induced by 5-fluorouridine | actives 2.3% (n = 330,000) | Potency, µM (top dose mostly 46.1 µM), for the others: at the top dose activity change, negative = inhibition, usual class: inhibitors | AID 504467, 2011; further: on the % scale 0 is the no-effect control and ±100 the full control effect; nearly all actives have a fitted effect of over 55% in size
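Overnight (16 hr) co-exposure of 2,000 cells/well to 5-fluorouridine and compound at 37 °C preceded detection. Luciferase was quantified via ONE-Glo luminescence; loss of signal denotes inhibition.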
SMN2 splice enh – qHTS Assay for Enhancers of SMN2 Splice Variant Expression | HEK293 SMN2-luciferase splicing reporter, luminescence, 30-36 h | Potency, µM (titrated, usually from 46.1 µM), inactives show at the highest dose activity change, positive = activation, usual class: activators | actives 2.8% (n = 210,000) | AID 1458, 2008; further: % of control where 0% means no effect; nearly all actives have a fitted effect of over 55% in size
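HEK293 cells carry an SMN2 minigene-luciferase reporter in which exon 7 inclusion puts luciferase in frame. Cells were seeded at 2000 cells/well, attached for 10-12 hours, then exposed to compounds for 30-36 hours at 37C before ONE-Glo luminescence.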
* marks the source's active call; other numbers are inactive results; ? = inconclusive; · = not tested or not shown; [ ] = dose if it differs, or a comment. In the library only some 9.2% were active in any assay of this set; here they are far more common. The call rests on the fitted dose curve; in most records, active means well fitted curve in the direction sought with a large enough effect; inconclusive means small, poorly fitted or top-dose-only effect, or another doubt; inactive means no such curve, though single readings can be large; an effect the other way counts as inactive or inconclusive. Potency means the concentration at half of the fitted maximal effect.

SMILES	FLuc modulator	NPC1 promoter act	ELG1 genotoxic	Rab9 prom act	ELG1 repair inh	SMN2 splice enh
COc1ccccc1CN1CC(C(=O)NCCN2CCOC2=O)CCC1=O (stereo not drawn)	-2%	2%	9%	-7%	12%	·
COCCOC(=O)c1c(NC(=O)CN2CCCc3ccccc32)sc(C(N)=O)c1C	4%	0%	-4%	-3%	7.3µM*	·
CCOC(=O)c1nnc2c(-c3ccc(Cl)cc3)c(C)nn2c1N	0%	·	·	·	·	0%
c1ccc(CCc2nc(-c3ccccc3)no2)cc1	12µM*	?	?	?	?	28%
COCc1nc2oc3ccc(C)cc3c(=O)c2cc1C(=O)OC	11µM*	?	?	1.8µM*	?	·
COc1ccc(C2=CC(c3cc(Br)ccc3F)n3c(nc4ccccc43)N2)cc1 (stereo not drawn)	4.3µM*	·	·	·	·	·
N#C/C(=C\c1ccc(-c2cc(Cl)ccc2Cl)o1)C(=O)Nc1cccc2ncccc12	·	-5%[46.1 µM]	·	-17%[46.1 µM]	·	·
Cn1cc(/C=C/C(=O)c2ccccc2)c2ccccc21	0.54µM*	1.6µM*	1.8µM*	1.3µM*	?	·
Cc1ccc(CN2CCN(C3CCCC3)C(CCO)C2)s1 (stereo not drawn)	-13%	4%	-3%	-7%	-3%	-1%
CC(=O)C(C)Oc1ccc2c3c(c(=O)oc2c1)CCCC3 (stereo not drawn)	15µM*	22%	?	24%	?	-4%
CC(C)(C)c1ccc(C(=O)Nc2cccc(C(=O)N3CCOCC3)c2)cc1	0.54µM*	1.3µM*	?	0.89µM*	?	·
Nc1nc(NC(=O)c2cccs2)nn1-c1ccccc1	17µM*	2.8µM*	?	2.5µM*	?	11µM*
O=C(COC(=O)c1ccc2[nH]c3c(c2c1)CCCC3)Nc1ccccc1Cl	-8%	-2%	?	-3%	?	·
CCCCCC(=O)NC(=S)Nc1ccc(N2CCCCC2)c(Cl)c1	1%	-2%	1%	2%	17%	·
O=C(CCl)N(c1ccccc1)C1CCCCC1	-3%	-37%	-20%	-48%	16µM*	-108%
NC(=O)COc1ccc2cc(-c3ccc(F)cc3)c(=O)oc2c1	-18%	?	?	?	?	·
Cc1ccc2cccc(OC(=O)/C=C\c3ccccc3)c2n1	6%	-2%	-1%	-3%	1%	·
O=C(O)c1cc2nc(-c3cccs3)cc(C(F)(F)F)n2n1	-12%	0%	-4%	3%	-1%	7%
COc1ccc(NS(=O)(=O)c2cc3[nH]c(=O)c(=O)[nH]c3cc2C)cc1Cl	-11%	·	·	·	·	·
O=C(O)c1ccc(N2C(=O)/C(=C/C=C/c3ccccc3)SC2=S)cc1	?	-4%	0%	1%	-5%	-14%
CCOc1ccc(NC(=O)CN(C)C(=O)CSCc2ccc(C)cc2)cc1OCC	0%	3%	-15%	-1%	7.3µM*	·
CSc1nsc(SC)c1C(=O)NC(=O)Nc1cccnc1	-1%	-3%	1%	0%	5%	·
Cc1ccc([N+](=O)[O-])cc1S(=O)(=O)N(C)C	·	0%[46.1 µM]	·	2%[46.1 µM]	·	-6%
CCOc1cc(/C=N/NC(N)=O)cc(Br)c1OCc1ccccc1	0%	-5%	0%	-1%	3%	-5%
O=C(CSc1ncccn1)NC(=O)Cc1ccccc1	4%	1%	0%	-2%	24%	·
SMILES	FLuc modulator	NPC1 promoter act	ELG1 genotoxic	Rab9 prom act	ELG1 repair inh	SMN2 splice enh
COc1c(Cl)cc(Cl)cc1/C=C(\C#N)c1nc2ccccc2[nH]1	2%	·	·	·	·	·
O=C(CN1CCCC1)N/N=C/c1ccc(-c2cccc(Cl)c2)o1	12µM*	1%	-2%	-2%	1%	-4%
Cc1csc(NC(=O)c2cc3ccccc3o2)n1	0.95µM*	?	?	1.4µM*	?	·
COc1cc(OC)cc(-c2c(C#Cc3ccsc3)c3cc(-c4cccc5[nH]ccc45)ccc3n2C)c1	0%	-2%	0%	-3%	-2%	·
CC(C)c1ccc(NC(=O)CSc2nc(=O)n(Cc3cccnc3)c3c2CCC3)cc1	-13%	·	·	·	·	·
C=CCCCCCCCCc1nc(SCC(C)=O)n[nH]1	0%	-3%	-4%	-1%	23µM*	·
N#C/C(=C\c1ccccc1)C(=O)Nc1nncs1	19µM*	-2%	0%	9%	14%	·
Fc1ccccc1CNCc1ccc2c(c1)OCO2	-6%	14%	4%	7%	17%	·
Cc1cc(C)c(C(=O)COC(=O)Cn2c(C)csc2=O)cc1C	17µM*	6%	11%	-1%	3%	·
CCC(Sc1nc2ccncc2[nH]1)C(=O)Nc1ccc(F)cc1 (stereo not drawn)	-7%	·	·	·	·	-11%
Cc1cc(C(=O)N/N=C/c2cccc3ccccc23)c(C)o1	19µM*	13%	?	19%	30%	·
CCOC(=O)CNC(=O)c1ccc2[nH]c3ccccc3c2c1	17µM*	-4%	7%	-3%	?	-7%
Cc1c(C(=O)Nc2ccccn2)oc2c(Cl)cccc12	?	5%	5.2µM*	13%	?	·
COCC(=O)N(C)c1nnc(-c2ccc([N+](=O)[O-])cc2)s1	0%	4%	3%	1%	18%	11%
Cc1ccsc1C(=O)NCCc1c[nH]c2ccccc12	19µM*	?	?	?	?	·
CCCc1cc(=O)oc2cc(C)c3c(C(C)(C)C)coc3c12	-5%	·	·	·	·	7%
Cc1ccc(NC(=O)COc2ccc3oc4c(c3c2)CCCC4)nc1	10%[2.3 µM]	0%	3%	-1%	12%	0%
CN(C(=O)c1cccs1)c1ccc(OCC(=O)Nc2ccc(C(=O)O)cc2)cc1	17µM*	-3%	1%	0%	17%	·
COc1ccc(C(=O)Nc2ccc3c(c2)C(=O)c2ccccc2C3=O)cc1OC	-6%	2%	5%	17%	14%	8%
Cc1noc(NS(=O)(=O)c2ccc(N/C=C\C(=O)c3cccs3)cc2)c1C	17µM*	-5%	4%	-6%	-8%	-2%
